# Screening data from PubChem.
# FadD28 binding: M. tuberculosis FadD28 bisubstrate binding inhibition | FadD28 bisubstrate probe binding, fluorescence polarization | inhibition, % at 12.5 µM | 360,000 compounds, 0.22% hits | AID 588549; in the data active = inhibition above about 8.5%, passing the limit was not always enough
# Rv3671c protease: inhibits the M. tuberculosis serine protease Rv3671c; P9WHR9; inhibition, % at 5.96 µM; 320,000 compounds, 0.048% hits; AID 2606;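 also: extracellular domain of Rv3671c used as enzyme; 0% = enzyme with DMSO and 100% = no enzyme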
# GDH-TPI counter-1: inhibits GDH-TPI coupling enzymes, artifact for Mtb FBA screen; GDH-TPI coupled enzyme counterscreen, NADH absorbance; inhibition, % at 4.8 µM; 360,000 compounds, 1.2% hits; AID 588335; in the data active = inhibition above about 30%;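 also: 0% = DMSO wells and 100% = wells lacking the enzyme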
# Mtb BioA inh: blocks M. tuberculosis BioA enzyme activity; purified M. tuberculosis BioA enzyme, plate reader; inhibition, % at 9.99 µM; 360,000 compounds, 0.096% hits; AID 602481; in the data active = inhibition above about 40%
# FBA Mtb inh: Mtb fructose-bisphosphate aldolase inhibition; purified M. tuberculosis FBA, fluorescence read-out; inhibition, % at 1 µM; 360,000 compounds, 2.3% hits; in the data active = inhibition above about 27%;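 also: 0% = vehicle and 100% = reference inhibitor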
# Target sequence (P9WQA3 whole entry, looked up): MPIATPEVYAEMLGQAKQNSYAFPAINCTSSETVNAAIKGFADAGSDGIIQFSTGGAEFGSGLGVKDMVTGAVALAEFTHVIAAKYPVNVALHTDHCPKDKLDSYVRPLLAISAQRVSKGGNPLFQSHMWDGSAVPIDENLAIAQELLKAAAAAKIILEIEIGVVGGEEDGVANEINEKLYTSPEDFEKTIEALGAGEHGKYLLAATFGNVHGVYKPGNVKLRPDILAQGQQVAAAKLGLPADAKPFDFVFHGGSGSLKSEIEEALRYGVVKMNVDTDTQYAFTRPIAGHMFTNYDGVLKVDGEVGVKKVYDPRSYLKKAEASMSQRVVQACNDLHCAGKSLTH
# Rv3671c cf: confirmation of M. tuberculosis Rv3671c protease inhibitors; shares compounds with Rv3671c protease; inhibition, % at 5.96 µM; 140 compounds, 40% hits; AID 2761
# Mtb FBA inh conf: confirmation of M. tuberculosis fructose-bisphosphate aldolase inhibitors. 5,600 compounds, 78% hits. inhibition, % at 1 µM. purified M. tuberculosis FBA, fluorescence read-out. AID 651616. shares compounds with FBA Mtb inh; in the data active = inhibition above about 27%;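 also: 0% = vehicle wells and 100% = reference inhibitor wells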
# GDH-TPI counter-2: inhibits GDH-TPI coupling enzymes, flagging Mtb FBA hits | shares compounds with FBA Mtb inh | GDH-TPI coupled enzyme counterscreen, fluorescence | inhibition, % at 1 µM | 5,600 compounds, 81% hits; in the data active = inhibition above about 10%
# Active calls of the source: *; . = no result shown; + = active, no number. An excerpt weighted towards active compounds, which were near 3% of everything screened. Rule as the data show it, unless noted: active = inhibition above about 38%; inactive = the rest.
SMILES,FadD28 binding,Rv3671c protease,GDH-TPI counter-1,Mtb BioA inh,FBA Mtb inh,Rv3671c cf,others
CCOc1ccc(-c2nc(C#N)c(N3CCN(C)CC3)o2)cc1,-1,-5,33*,0,69*,.,Mtb FBA inh conf=+;GDH-TPI counter-2=+
COc1ccc(OC)c(-c2cc(C(=O)N/N=C(\C)c3cccnc3)c3ccccc3n2)c1,-4,.,9,-1,-2,.,
Cc1ccnc2nc(C(=O)Nc3nc4ccccc4s3)nn12,-3,0,41*,-2,6,.,
C[C@H]1CN([C@@H](C)CO)C(=O)Cc2cc(NS(=O)(=O)c3ccc(F)cc3)ccc2O[C@@H]1CN(C)Cc1ccc(Oc2ccccc2)cc1,.,.,.,1,.,.,
Cc1cccc2c(N=O)c(O)[nH]c12,-3,48*,20,1,-2,31,
CCOC(=O)c1c(NS(=O)(=O)c2ccccc2)n(CCCOC)c2nc3ccccc3nc12,0,-227,22,.,14,.,
COC(=O)c1ccccc1-c1c2ccc(=N)cc-2oc2cc(N)ccc12,129*,166*,5,-213,-6,164*,
Cc1noc(C(=O)Nc2ccc(F)c(Cl)c2)c1Cl,0,61*,0,.,0,-5,
c1ccc(CCN2CN=C(Nc3nc4ccccc4s3)NC2)cc1,-3,78*,1,.,-1,9,
Cc1ccccc1OCC(=O)NCCC(=O)O,-1,8,7,.,0,.,
Cn1cnc(S(=O)(=O)N2C[C@@H](O)COC[C@@H]3O[C@H](CC(=O)NCc4cc(F)cc(F)c4)CC[C@H]32)c1,.,.,.,1,.,.,
Cc1ccn2cc(CCNC(=O)COc3ccccc3)nc2c1,0,2,-6,.,35*,.,Mtb FBA inh conf=46*;GDH-TPI counter-2=30*
CO[C@H]1CN(C)C(=O)c2ccc(NS(=O)(=O)CC(F)(F)F)cc2OC[C@H](C)N(C)C[C@H]1C,.,.,.,0,.,.,
Cc1cc(C)cc(-n2c(O)c(C=NC3CCS(=O)(=O)C3)c3ccccc3c2=O)c1 (stereo unspecified),-3,58*,21,-1,-1,48*,
CO[C@H]1CN(C)C(=O)c2cc(NS(=O)(=O)c3ccc(F)cc3)ccc2OC[C@H](C)NC[C@@H]1C,.,.,.,-1,.,.,
Cc1sc(-c2ccncc2)nc1OC(=O)c1ccccc1,-4,44*,9,-3,3,61*,
COC(=O)[C@H]1[C@H](CO)[C@H]2Cn3c(ccc(C4=CCCCC4)c3=O)[C@H]2N1C(=O)C1CC1,.,.,.,-1,.,.,
CC(=O)N(C)C[C@H]1Oc2cc(-c3ccccc3C)ccc2S(=O)(=O)N([C@H](C)CO)C[C@H]1C,.,.,.,0,.,.,
COc1ccc(C(=O)N/N=C/c2cc3ccccc3[nH]c2=S)cc1,-4,44*,26,1,1,45*,
O=C(Oc1cncc(Cl)c1)c1ccco1,-1,63*,5,2,33*,88*,Mtb FBA inh conf=57*;GDH-TPI counter-2=62*
COc1ccc(/C=N/n2c(C)nc3ccccc3c2=O)cc1OC,0,-14,7,0,0,.,
CO[C@H]1CN(C)C(=O)c2ccc(NC(=O)c3cnccn3)cc2OC[C@H](C)N(CCc2ccccc2)C[C@H]1C,.,.,.,2,.,.,
CC1(C)Cc2c(C#N)c(NCCc3ccccc3)nc(-c3ccco3)c2CO1,0,81*,13,-1,35*,15,Mtb FBA inh conf=171*;GDH-TPI counter-2=135*
COc1ccc(NC(=O)NNC(=O)c2cc3ccccc3cc2O)cc1,-3,6,8,-2,0,.,
COc1cccc(CSc2nc3ccncc3[nH]2)c1,-7,183*,3,3,0,-1,
O=C(C[C@@H]1CC[C@H]2[C@@H](COC[C@H](O)CN2Cc2nccs2)O1)NCc1ccc(-c2ccccc2)cc1,.,.,.,1,.,.,
C[C@H](CO)N1C[C@H](C)[C@@H](CN(C)C(=O)C2CC2)Oc2cc(-c3ccc(F)cc3)ccc2S1(=O)=O,.,.,.,3,.,.,
O=c1cc[nH]c2c1ccc1c(=O)cc[nH]c12,-2,50*,10,.,24,15,
CC(=O)c1sc2nc(-c3cccs3)ccc2c1N,1,-28,19,4,17,.,
